Hits are enriched below; roughly 5.1% of the tested compounds scored in any of these assays.
S1P4 antagonist: blocks the human S1P4 receptor; O95977; S1P4-expressing cells, antagonist mode, reporter read-out; inhibition, % at 4.98 µM; hit rate 0.26% among 220,000; in the data active = inhibition above about 29%
KCC2 mod: modulators of human KCC2 chloride dependent transport; KCC2 cells, thallium flux FluoZin-2 fluorescence; B-score of Tl+ flux slope (higher = more flux/activation; lower = inhibition) at 10 µM; hit rate 2.2% among 190,000;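 active = thallium flux slope and its plate-corrected score both differing from the plate sample mean at a set confidence after two filtering rounds, in either direction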;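 note: slope of fluorescence scaled to starting intensity during 10 to 20 s after thallium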
S1P4 ag: activates the human S1P4 receptor; O95977; S1P4-expressing cell line, agonist reporter assay; activation, % at 4.98 µM; hit rate 0.35% among 220,000; AID 1509; in the data active = activation above about 11%
S1P3 antag: antagonists of human S1P3 receptor | Q99500 | CHO S1P3 NFAT-BLA reporter, FRET fluorescence, antagonist mode | inhibition, % at 4.98 µM | hit rate 0.27% among 170,000;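 active = inhibition above the plate cutoff, the mean inhibition of test wells on that plate plus 3 SD, cut at about 28% in these data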;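 note: cells challenged with S1P at its EC80 of 0.8 µM; blue over green emission ratio from cleaved BLA substrate after 4 h stimulation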
RAM inhibit: blocks the yeast RAM network. S. cerevisiae dse1pr::URA3 reporter, 5-FOA growth OD615, 2 d; analog-sensitive cbk1-as2 kinase mutant strain. inhibition, % at 50 µM. hit rate 1.8% among 190,000. AID 868;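 active = inhibition above a set limit, 3 SD over mean compound inhibition, cut at about 8.4% in these data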;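 note: inhibition rescues growth on 5-FOA so higher OD means more RAM inhibition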
ROMK mod: modulates human ROMK potassium channel activity. P48048. Tet-inducible ROMK, thallium flux fluorescence; actives lie on both sides. B-score at 10 µM. hit rate 2% among 130,000;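 active = signal ratio slope over the read window, or its plate-corrected B-score, at least 3 SD from the plate mean, either direction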;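 note: B-score of the F/F0 ratio slope over 7 to 12 s after thallium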
S1P4 antag conf: human S1P4 antagonism, confirmation | shares compounds with S1P4 antagonist | S1P4-expressing cell line, antagonist mode, reporter read-out | inhibition, % at 4.98 µM | hit rate 71% among 520; in the data active = inhibition above about 30%
S1P1 antagonist: human S1P1 antagonism as S1P4 antagonist counter-screen; shares compounds with S1P4 antagonist; cell-based S1P1 antagonist counterscreen, inhibition; inhibition, % at 4.98 µM; hit rate 37% among 520; AID 1564; in the data active = inhibition above about 40%;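 note: receptor stimulated with S1P near its EC80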
Target sequence (P21453 whole entry, looked up): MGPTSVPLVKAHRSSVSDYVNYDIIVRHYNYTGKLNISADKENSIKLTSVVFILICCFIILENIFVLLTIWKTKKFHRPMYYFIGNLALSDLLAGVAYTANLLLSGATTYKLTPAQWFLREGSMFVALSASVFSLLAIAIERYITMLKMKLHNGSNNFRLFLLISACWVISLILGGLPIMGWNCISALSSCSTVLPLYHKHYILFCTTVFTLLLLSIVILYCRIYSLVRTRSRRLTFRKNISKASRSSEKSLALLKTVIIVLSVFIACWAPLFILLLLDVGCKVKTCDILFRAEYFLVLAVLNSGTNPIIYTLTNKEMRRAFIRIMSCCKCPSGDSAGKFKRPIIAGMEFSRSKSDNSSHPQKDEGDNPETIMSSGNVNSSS
A number is an active result.

What do the screens show for `CCN1CCN(c2ccc(NC(=O)c3ccc([N+](=O)[O-])o3)cc2Cl)CC1`?
S1P4 antagonist: 86; KCC2 mod: inactive; S1P4 ag: inactive; S1P3 antag: inactive; RAM inhibit: inactive; ROMK mod: inactive; S1P4 antag conf: 75; S1P1 antagonist: 67

How did COc1ccc(-c2cc(-c3ccccc3)c(C#N)c(S(C)=O)n2)cc1 (stereo not given) do in these assays?
S1P4 antagonist: 54; S1P4 ag: inactive; RAM inhibit: inactive; ROMK mod: inactive; S1P4 antag conf: 85; S1P1 antagonist: inactive

What do the screens show for `CC(C)Cn1c([N+](=O)[O-])nc2c1c(=O)[nH]c(=O)n2C`?
S1P4 antagonist: 29; KCC2 mod: inactive; S1P4 ag: inactive; S1P3 antag: inactive; ROMK mod: inactive; S1P4 antag conf: inactive; S1P1 antagonist: inactive

Results for N#C/C(=C\c1cccc(O)c1)c1nc2ccccc2o1 ?
S1P4 antagonist: 32; KCC2 mod: inactive; S1P4 ag: inactive; S1P3 antag: inactive; S1P4 antag conf: inactive; S1P1 antagonist: inactive

How did C/C(CC(=O)Nc1ccc(OCc2ccccc2)cc1)=N\NC(=O)C(=O)Nc1ccc(C)c(Cl)c1 do in these assays?
S1P4 antagonist: inactive; S1P4 ag: inactive; RAM inhibit: inactive

How did N=c1n(CC(=O)c2cccc([N+](=O)[O-])c2)c2ccccc2n1Cc1ccccc1 do in these assays?
S1P4 antagonist: inactive; KCC2 mod: inactive; S1P4 ag: inactive; S1P3 antag: inactive; RAM inhibit: inactive

How did c1ccc(CN2CCN(c3nc(N4CCOCC4)c4ccccc4n3)CC2)cc1 do in these assays?
S1P4 antagonist: 36; S1P4 ag: inactive; S1P4 antag conf: inactive; S1P1 antagonist: inactive

What do the screens show for `CC(/C=C(\NC(=O)c1ccccc1)C(=O)N=Nc1c(O)[nH]c2ccc(C)cc12)=C\c1ccccc1`?
S1P4 antagonist: 35; KCC2 mod: inactive; S1P4 ag: inactive; RAM inhibit: inactive; ROMK mod: inactive; S1P4 antag conf: inactive; S1P1 antagonist: inactive

Results for Cc1nnc(N/N=C/c2c(Cl)cccc2Cl)n1N ?
S1P4 antagonist: 30; KCC2 mod: inactive; S1P4 ag: inactive; S1P3 antag: inactive; RAM inhibit: inactive; ROMK mod: inactive; S1P4 antag conf: inactive; S1P1 antagonist: inactive

Results for O=[N+]([O-])c1cc(S(=O)(=O)N2CCCC2)ccc1O ?
S1P4 antagonist: inactive; KCC2 mod: inactive; S1P4 ag: inactive; S1P3 antag: inactive; RAM inhibit: inactive; ROMK mod: inactive

How did Cc1nnc(N/N=C/c2ccccc2O)n1N do in these assays?
S1P4 antagonist: inactive; KCC2 mod: inactive; S1P4 ag: inactive; S1P3 antag: inactive; RAM inhibit: inactive; ROMK mod: inactive

How did O=C(Cc1ccccc1F)NCC(c1ccco1)N1CCCCC1 (stereo not given) do in these assays?
S1P4 antagonist: inactive; KCC2 mod: inactive; S1P4 ag: inactive; S1P3 antag: inactive; RAM inhibit: inactive; ROMK mod: inactive

Results for CCSC1=NSC2=NC(=O)/C(=C\c3coc4ccccc4c3=O)C(=N)N12 ?
S1P4 antagonist: inactive; KCC2 mod: inactive; S1P4 ag: inactive; S1P3 antag: inactive; RAM inhibit: inactive

Results for CCOc1cc(S(=O)(=O)Nc2ccccc2CC)ccc1Cl ?
S1P4 antagonist: inactive; KCC2 mod: inactive; S1P4 ag: inactive; RAM inhibit: inactive

What do the screens show for `Cc1cccc(NC(=O)C2CCCN(C(=O)NC3CCCCC3)C2)c1C` (stereo not given)?
S1P4 antagonist: 36; KCC2 mod: inactive; S1P4 ag: inactive; S1P3 antag: inactive; RAM inhibit: inactive; ROMK mod: inactive; S1P4 antag conf: inactive; S1P1 antagonist: inactive

How did COC(=O)C1(CCSC)NC(c2ccc(O)c(OC)c2)C2C(=O)N(c3ccc(C)cc3)C(=O)C21 (stereo not given) do in these assays?
S1P4 antagonist: inactive; KCC2 mod: inactive; S1P4 ag: inactive; S1P3 antag: inactive; RAM inhibit: inactive

What do the screens show for `O=C(CNC(=O)C1COc2ccccc2O1)N/N=C\c1ccc(Cl)cc1` (stereo not given)?
S1P4 antagonist: inactive; KCC2 mod: inactive; S1P4 ag: inactive; S1P3 antag: inactive; ROMK mod: inactive

Results for O=C(CC(SCCO)c1ccc2c(c1)OCO2)c1cccs1 (stereo not given) ?
S1P4 antagonist: 36; KCC2 mod: inactive; S1P4 ag: inactive; S1P3 antag: inactive; RAM inhibit: inactive; S1P4 antag conf: inactive; S1P1 antagonist: inactive

How did Cc1ccc(NN2C(=O)C=C(c3ccccc3)C2=O)cc1 do in these assays?
S1P4 antagonist: 37; KCC2 mod: inactive; S1P4 ag: inactive; S1P3 antag: inactive; RAM inhibit: inactive; ROMK mod: inactive; S1P4 antag conf: 57; S1P1 antagonist: inactive

How did CC(=O)NS(=O)(=O)c1ccc(NC(=O)c2oc3c(Cl)cccc3c2C)cc1 do in these assays?
S1P4 antagonist: inactive; KCC2 mod: inactive; S1P4 ag: inactive; S1P3 antag: inactive

Results for CCN1C(=O)c2cccc3c(S(=O)(=O)NCCc4c[nH]c5ccccc45)ccc1c23 ?
S1P4 antagonist: inactive; KCC2 mod: inactive; S1P4 ag: inactive; RAM inhibit: inactive; ROMK mod: inactive

How did Cc1ccc(C(=O)N/C(=C\c2ccc(-c3ccc(Cl)cc3)o2)C(=O)NCCCN(C)C)cc1 do in these assays?
S1P4 antagonist: 36; KCC2 mod: inactive; S1P4 ag: inactive; S1P3 antag: inactive; RAM inhibit: inactive; ROMK mod: inactive; S1P4 antag conf: inactive; S1P1 antagonist: inactive

Results for CC1Cn2c(nnc2-c2cc3ccccc3cc2O)S1 (stereo not given) ?
S1P4 antagonist: 34; KCC2 mod: inactive; S1P4 ag: inactive; S1P3 antag: inactive; RAM inhibit: inactive; ROMK mod: inactive; S1P4 antag conf: inactive; S1P1 antagonist: inactive

How did Cc1ccc(-c2csc(NC(=O)C3CCN(S(=O)(=O)c4cccs4)CC3)n2)cc1 do in these assays?
S1P4 antagonist: 59; KCC2 mod: inactive; S1P4 ag: inactive; S1P3 antag: inactive; RAM inhibit: inactive; ROMK mod: inactive; S1P4 antag conf: inactive; S1P1 antagonist: inactive

How did O=C(Nc1ccc(S(=O)(=O)N2CCOCC2)cc1)c1ccc([N+](=O)[O-])o1 do in these assays?
S1P4 antagonist: 68; KCC2 mod: inactive; S1P4 ag: inactive; S1P3 antag: inactive; S1P4 antag conf: 85; S1P1 antagonist: inactive

Results for Cc1cc(C)cc(NC(=O)CSCc2nc3c(nnn3Cc3ccc(F)cc3)c(=O)[nH]2)c1 ?
S1P4 antagonist: inactive; KCC2 mod: inactive; S1P4 ag: inactive

How did CN(C)C(=O)/C(=C\c1ccc(-c2cccc([N+](=O)[O-])c2)o1)NC(=O)c1ccccc1 do in these assays?
S1P4 antagonist: inactive; KCC2 mod: inactive; S1P4 ag: inactive; S1P3 antag: inactive; RAM inhibit: inactive; ROMK mod: inactive

What do the screens show for `Cc1noc(/C=C/c2nn(C)cc2Cl)c1[N+](=O)[O-]`?
S1P4 antagonist: 34; KCC2 mod: inactive; S1P4 ag: inactive; S1P3 antag: inactive; S1P4 antag conf: 59; S1P1 antagonist: inactive

Screening results (PubChem BioAssay)
